The target of one assay is Albumin (Bos taurus) (UniProt P02769). Put plainly: compounds binding labelled BSA control protein – biochemical, small-molecule microarray, Alexa647 label, 635/667 nm fluorescence, artefact control for SMM control protein annotation, profiling panel (AID 1118).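 Also: score merges 667 nm emission intensity and signal-to-noise per printed compound spot.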 As to conditions: BSA-A647 binding, fluorescence 635 nm, higher = more signal.
The nature of assay [1]: probe aXIP binding to arrayed compounds – biochemical, NeuroSMM set, 635/667 nm fluorescence, primary screen (AID 1119).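 Also: probe is the protein aXip251-270 applied at 1 µg/mL to compound-printed slides; binding of probe to printed compounds measured as 667 nm fluorescence plus signal to noise.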 As to conditions: small-molecule microarray, higher = more signal, called active from +8 up or from −8 down.
A short description of assay [2]: probe aNOTCH3 binding on compound microarray – biochemical, small-molecule microarray, 635/667 nm fluorescence, primary screen (AID 1120).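 Also: probe is a biotin-tagged antibody raised against NOTCH3 rather than NOTCH3 protein; score merges spot fluorescence near 667 nm with spot signal to noise.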 As to conditions: higher = more signal.
Assay [3] is described as follows: probe aNOTCH2 binding on compound microarray – biochemical, small-molecule microarray, 635/667 nm fluorescence, primary screen (AID 1121).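 Also: score merges feature fluorescence read at 667 nm with its signal to noise.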 Conditions: higher = more signal.
For assay [4], the target named is Carbonic anhydrase 2 (Homo sapiens) (UniProt P00918). Put plainly: compounds binding carbonic anhydrase 2 – biochemical, small-molecule microarray, Alexa647-labelled CAII, profiling panel (AID 1122). As to conditions: CAII-A647 binding fluorescence, higher = more signal.
Assay [5] can be described thus: COS7 lysate on small-molecule microarray, probe aHis, 635 nm (AID 1123).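 Also: z-score combines 667nm fluorescence intensity with signal-to-noise per printed compound spot.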 Conditions: COS7 cell lysate, fluorescence, higher = more signal.
Assay [6] can be described thus: probe aLAP1 signal on lysate-treated microarray – cell lysate, small-molecule microarray, COS7 lysate, primary screen (AID 1124).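 Also: lysate comes from COS7 cells expressing LAP1 and is applied at 0.3 µg/mL; score merges spot fluorescence near 667 nm with signal-to-noise over triplicate slides.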 Conditions: probe aLAP1, fluorescence, higher = more signal.
The next assay has as its system Sam68 (KHDRBS1). Put plainly: compounds binding KHDRBS1 protein – biochemical, small-molecule microarray, 635 nm fluorescence, primary screen (AID 1125).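 Also: score merges 667 nm channel intensity with signal to noise over triplicate slides.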 Conditions: higher = more signal.
In assay [7] the test system is Chordin-like protein 2 (CHRDL2). Put plainly: compounds binding chordin-like 2 – biochemical, small-molecule microarray, 635 nm fluorescence, primary screen (AID 1126).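 Also: printed compound slides probed with Chrdl2 protein at 4 µg/mL for 1 h at 4 C; score merges 667 nm emission intensity with signal to noise over three replicate slides.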 Conditions: fluorescence 635 nm, higher = more signal.
Assay [8] has as its target Concanavalin-A (Canavalia ensiformis) (UniProt P02866). Put plainly: compounds binding concanavalin A lectin – biochemical, small-molecule microarray, Alexa647 label, 635 nm, artefact control for SMM control protein annotation, primary screen (AID 1127).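 Also: z combines 667 nm emission intensity with signal-to-noise across three replicate slides.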 Conditions: ConA-A647 binding fluorescence, higher = more signal.

The source made the active and inactive calls.

Chain of Albumin (Bos taurus) (P02769 whole entry, looked up): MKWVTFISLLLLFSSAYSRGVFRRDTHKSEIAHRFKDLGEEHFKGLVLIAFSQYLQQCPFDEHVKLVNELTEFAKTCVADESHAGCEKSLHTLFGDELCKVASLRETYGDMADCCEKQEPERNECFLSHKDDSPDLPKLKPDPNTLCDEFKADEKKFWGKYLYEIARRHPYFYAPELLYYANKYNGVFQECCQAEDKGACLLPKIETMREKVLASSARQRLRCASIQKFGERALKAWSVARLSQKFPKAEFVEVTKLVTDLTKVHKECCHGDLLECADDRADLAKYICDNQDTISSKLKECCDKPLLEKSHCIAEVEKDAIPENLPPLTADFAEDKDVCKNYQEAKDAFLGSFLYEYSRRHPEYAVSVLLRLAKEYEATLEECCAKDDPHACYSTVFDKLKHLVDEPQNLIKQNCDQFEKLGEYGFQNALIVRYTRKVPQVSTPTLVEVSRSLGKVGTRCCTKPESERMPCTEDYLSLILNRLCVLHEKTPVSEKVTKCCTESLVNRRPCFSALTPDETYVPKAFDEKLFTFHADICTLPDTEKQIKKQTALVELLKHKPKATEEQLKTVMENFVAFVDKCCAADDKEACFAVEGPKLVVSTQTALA
Chain of Concanavalin-A (Canavalia ensiformis) (P02866 whole entry, looked up): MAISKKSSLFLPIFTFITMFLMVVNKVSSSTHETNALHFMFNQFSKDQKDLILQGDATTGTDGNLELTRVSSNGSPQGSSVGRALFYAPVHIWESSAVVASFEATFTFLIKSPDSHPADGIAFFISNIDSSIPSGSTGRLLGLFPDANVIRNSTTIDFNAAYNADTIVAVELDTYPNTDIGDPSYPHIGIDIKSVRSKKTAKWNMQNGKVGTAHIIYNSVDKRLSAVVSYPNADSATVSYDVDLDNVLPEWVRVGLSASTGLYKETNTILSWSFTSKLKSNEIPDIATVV

Turning to `C=C(/C(=C/C[C@@H](OC(=O)c1ccncc1)c1ccccc1OCCO)c1cc(C(=O)OC)ccc1OC)C(C)C`, the composite z-score in the assay with Albumin (Bos taurus) is 0.359; in [2], 0.138; in assay [3] it was -0.0895; in assay [4], 0.676; in assay [5], 1.75; in assay [6], 0.457. Further, the composite z-score with Sam68 (KHDRBS1) came out at 1.25; in [7], 0.0435; in [8], 0.474. In addition, in assay [1], the composite Z-score is -0.0951 (inactive).

Regarding `COCCOC(=O)N1C(=O)[C@@]2(c3cc(C#Cc4ccc(OC)cc4)ccc31)[C@H](C(=O)N1CCN(c3ncccn3)CC1)[C@H]1C(=O)O[C@H](c3ccccc3)[C@H](c3ccccc3)N1[C@@H]2c1ccccc1OCCO`, the composite z-score was -0.108 with Albumin (Bos taurus); -0.122 in assay [2]; -0.114 in [3]; 0.331 in assay [4]; 1.3 in assay [5]; 0.107 in [6]. The values for the composite z-score (with Sam68 (KHDRBS1); in [7]; in assay [8]) were 0.717, -0.0849 and 0.819, respectively. The composite Z-score in [1] was 0.131 (inactive).

As for `CO[C@H]1O[C@H](CO)[C@@H](OC(=O)Nc2ccccc2-c2ccccc2)[C@H](OC(=O)Nc2ccc3c(c2)OCO3)[C@@H]1OC(=O)Nc1ccc2c(c1)OCO2`, the composite z-score with Albumin (Bos taurus) was 0.508; in assay [2] it was 0.389; in assay [3], -0.0684; in [4], 0.735; in [5] it was 2.47; in [6], 0.335. Moreover, the composite z-score with Sam68 (KHDRBS1) stood at 1.3; in assay [7], 0.517; in assay [8], 0.921. Also, the composite Z-score in [1] was 0.151 (inactive).

In the case of `COCCOC(=O)N1C(=O)[C@@]2(c3cc(C#CC4=CCCCC4)ccc31)[C@H](c1ccccc1OCCO)N1[C@H](c3ccccc3)[C@H](c3ccccc3)OC(=O)[C@H]1[C@@H]2C(=O)N1CCc2cc(OC)c(OC)cc2C1`, the composite z-score is -0.157 with Albumin (Bos taurus); -0.406 in [2]; -0.255 in [3]; 0.426 in assay [4]; 0.641 in assay [5]; 0.379 in assay [6]. Also, the composite z-score came out at 1.3 with Sam68 (KHDRBS1), 0.774 in assay [7] and 0.856 in assay [8]. For the same molecule, the composite Z-score in assay [1] is 0.0781 (inactive).

`CC=CC(O)C1C=CC2C(=O)N(C)C(=O)C2N1N1CCCCC1` (stereo not given): the composite z-score was found to be 1.01 with Albumin (Bos taurus); 0.16 in assay [2]; 0.0701 in assay [3]; 0.783 in assay [4]; 2.48 in assay [5]; 0.466 in [6]. The figures for the composite z-score (in the assay on Sam68 (KHDRBS1); in assay [7]; in assay [8]) were 1.27, -0.0061 and 0.915, respectively. Besides, the composite Z-score in assay [1] was 0.298 (inactive).

For `CN1C(=O)C2C(C1=O)C1C=C(c3ccc(CO)cc3)C2C(c2cccs2)N1Cc1cccc(OC(F)(F)F)c1` (stereo not given), the composite z-score was 0.866 with Albumin (Bos taurus); 0.0824 in [2]; -0.152 in assay [3]; 0.47 in assay [4]; 1.98 in assay [5]; 0.37 in [6]. The values for the composite z-score (in the assay on Sam68 (KHDRBS1); in assay [7]; in assay [8]) were 1.28, 0.0434 and 1.08, respectively. Also, the composite Z-score in assay [1] was -0.228 (inactive).

In the case of `C[C@]12C(=O)N(CCCCCCO)[C@@H]3C(=O)N(c4ccc(Cl)cc4)CC=CC31O[C@@H]1/C=C\CCCOC(=O)C12` (stereo not given in full), the composite z-score was 0.377 with Albumin (Bos taurus); -0.16 in [2]; -0.136 in assay [3]; 0.695 in [4]; 2.08 in [5]; -0.133 in assay [6]. Besides, the composite z-score in the assay with Sam68 (KHDRBS1) was 0.488; in assay [7], -1.75; in [8], -0.403. For the same molecule, the composite Z-score in assay [1] was 1.82 (inactive).

Turning to `CN1C(=O)C2C=CC(C(O)Cc3ccccc3)N(N(c3ccccc3)c3ccccc3)C2C1=O` (stereo not given), the composite z-score with Albumin (Bos taurus) was 0.829; in assay [2] it was 0.116; in assay [3], -0.0086; in assay [4], 0.613; in assay [5] it was 1.02; in assay [6] it was 0.521. The composite z-score is 0.805 with Sam68 (KHDRBS1), -0.897 in assay [7] and 0.325 in assay [8]. For the same molecule, in [1], the composite Z-score was 0.895 (inactive).

On to `[N-]=[N+]=Nc1ccccc1C[C@]1(C(=O)NCc2ccccc2)N=C(c2ccc(OCCCO)cc2)O[C@H]1c1ccccc1`, for which the composite z-score in the assay with Albumin (Bos taurus) came out at 0.989; in assay [2] it was 0.285; in assay [3], 0.0443; in [4], 0.714; in [5], 2.93; in [6] it was 0.373. In addition, the composite z-score in the assay with Sam68 (KHDRBS1) is 1.29; in [7], -0.755; in assay [8], 1.07. Moreover, the composite Z-score in [1] is 0.0068 (inactive).

As for `COC(=O)[C@@]1(Cc2ccc(OC)cc2)[C@H]2c3cc(C(=O)N(C)C)n(Cc4nc5ccccc5[nH]4)c3C[C@H]2CN1C(=O)c1ccccc1`, the composite z-score with Albumin (Bos taurus) is 0.997; in assay [2] it was 0.515; in [3] it was -0.112; in assay [4], 0.781; in assay [5], 2.27; in assay [6], -0.0637. Further, the values for the composite z-score (in the assay with Sam68 (KHDRBS1); in assay [7]; in assay [8]) were 1.32, -0.54 and 1.19, respectively. Moreover, in [1], the composite Z-score is -0.119 (inactive).

With `CC(C)N1C(=O)[C@@]2(c3ccc([N+](=O)[O-])cc3)CC(=O)N(C3CCCCC3)[C@@H]2c2ccc(CO)cc21`, the composite z-score with Albumin (Bos taurus) was -0.545; in assay [2], -0.215; in [3], -0.12; in [4] it was 0.222; in assay [5], -0.0857; in assay [6], 0.398. Moreover, the composite z-score amounted to 0.123 in the assay with Sam68 (KHDRBS1), 0.208 in assay [7] and 0.684 in [8]. The composite Z-score in assay [1] was 0.633 (inactive).

For the molecule `COCCOC(=O)N1C(=O)[C@@]2(c3cc(C#CC4(O)CCCCCC4)ccc31)[C@H](C(N)=O)[C@H]1C(=O)O[C@H](c3ccccc3)[C@H](c3ccccc3)N1[C@@H]2c1ccc(O)cc1`, the composite z-score in the assay with Albumin (Bos taurus) was 0.21; in assay [2], 0.676; in assay [3] it was -0.0349; in [4], 0.181; in assay [5], 1.27; in assay [6] it was 0.298. For the same molecule, the composite z-score with Sam68 (KHDRBS1) stood at 1.12; in assay [7], 0.47; in assay [8], 0.866. Moreover, the composite Z-score in assay [1] was -0.014 (inactive).

Consider `NC(=O)NCC#Cc1ccc2c(c1)[C@]1(C(=O)N2)[C@H](C(=O)O)[C@H]2C(=O)O[C@H](c3ccccc3)[C@H](c3ccccc3)N2[C@@H]1c1ccccc1OCCO`, for which the composite z-score was 0.501 with Albumin (Bos taurus); 0.199 in [2]; 0.0505 in assay [3]; 0.372 in [4]; 0.329 in assay [5]; -0.0878 in assay [6]. Also, the composite z-score was 0.685 in the assay with Sam68 (KHDRBS1), 0.915 in [7] and 1.11 in [8]. In assay [1], the composite Z-score is 0.434 (inactive).

Take `C=CCN1C(=O)[C@@]2(O[C@@H](CCO)[C@H]([Si](C)(C)c3ccc(OC)cc3)[C@H]2C)c2cc(N3C(=O)c4ccccc4Oc4ccccc43)ccc21`: the composite z-score in the assay with Albumin (Bos taurus) was 0.593; in [2], -0.145; in [3], -0.133; in assay [4] it was 0.307; in assay [5], 1.15; in [6], 0.478. In addition, the composite z-score with Sam68 (KHDRBS1) was 0.522; in assay [7], -0.0806; in assay [8], 0.854. Also, the composite Z-score in assay [1] was 0.0553 (inactive).

For `CC(C)C(=C=CC[C@@H](O)c1ccccc1OCCO)C[C@@H](O)COCc1ccccc1`, the composite z-score was -0.111 with Albumin (Bos taurus); -0.132 in assay [2]; 0.0363 in assay [3]; 0.813 in assay [4]; 1.37 in assay [5]; 0.641 in assay [6]. Also, the composite z-score with Sam68 (KHDRBS1) stood at 0.773; in assay [7] it was 0.0362; in assay [8], 0.639. Besides, in assay [1], the composite Z-score is 0.477 (inactive).

On to `CC(C)C(O)C1C=CC2C(=O)N(C)C(=O)C2N1N(c1ccccc1)c1ccccc1` (stereo not given), for which the composite z-score is 0.736 with Albumin (Bos taurus); -0.047 in assay [2]; -0.0482 in [3]; 0.697 in assay [4]; 0.986 in assay [5]; -0.37 in assay [6]. Moreover, the composite z-score in the assay on Sam68 (KHDRBS1) was -0.797; in [7] it was -1.17; in assay [8], -0.847. Further, in assay [1], the composite Z-score is 0.491 (inactive).

For the origin of these results see PubChem BioAssay.
